Bioassay records (PubChem BioAssay)
Gal4-VP16 FLuc: Gal4-VP16 reporter inhibition counter-screen; Drosophila S2 Gal4-VP16 UAS-luciferase, luminescence, 20 h; Potency, µM (top dose mostly 53.6 µM), actives largely listed as inhibitors; 310,000 tested, 3.5% active; AID 2546;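 note: Gal4-VP16 expression switched on by copper sulfate through the metallothionein promoter; nearly all actives have a fitted effect of over 50% in size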
RORg inh: ROR gamma (mouse) transcription inhibition. P51450. Drosophila S2 Gal4-RORgamma UAS-luciferase reporter, 20 h. Potency, µM (doses to about 53.6 µM), most hits filed as inhibitors. 310,000 tested, 5.4% active. AID 2551; note: nearly all actives have a fitted effect of over 60% in size
Target sequence (P51450 whole entry, looked up, the tested form may be a part): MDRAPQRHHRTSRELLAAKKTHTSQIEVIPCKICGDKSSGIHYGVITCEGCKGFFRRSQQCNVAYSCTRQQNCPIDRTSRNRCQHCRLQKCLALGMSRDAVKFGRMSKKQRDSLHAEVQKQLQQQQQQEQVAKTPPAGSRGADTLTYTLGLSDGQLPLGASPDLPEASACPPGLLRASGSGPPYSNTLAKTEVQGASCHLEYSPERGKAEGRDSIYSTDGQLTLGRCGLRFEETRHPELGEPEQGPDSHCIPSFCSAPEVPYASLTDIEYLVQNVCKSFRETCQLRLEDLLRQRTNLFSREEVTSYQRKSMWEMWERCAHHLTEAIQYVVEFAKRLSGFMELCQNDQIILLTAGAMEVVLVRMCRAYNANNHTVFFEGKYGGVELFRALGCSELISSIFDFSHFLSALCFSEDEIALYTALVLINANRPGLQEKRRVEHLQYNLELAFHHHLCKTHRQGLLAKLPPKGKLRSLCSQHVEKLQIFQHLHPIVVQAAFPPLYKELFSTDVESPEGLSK
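Luminescence from a UAS-regulated Photinus luciferase reporter in stably transfected Drosophila Schneider cells is measured; decreased signal marks ROR gamma inhibition. Fusion expression is induced by 700 uM copper sulfate for 20 hr.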
GLP1R ag: GLP-1 receptor (human) agonism | HEK293 GLP-1R CRE-luciferase, luminescence, 4-6 h; cells express a hypersensitive GLP-1R form | 380,000 tested, 0.007% active | P43220 | Potency, µM (highest dose often 45.6 µM), most hits filed as activators | AID 624172
GLP1R cytotox: cytotoxic in the GLP-1 receptor inverse agonist counter-screen; HEK293 cAMP-luciferase reporter cells, luminescence, 24 h; 410,000 tested, 0.13% active; Potency, µM (top dose mostly 38.3 µM), most hits filed as inhibitors;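 note: loss of luciferase light is scored as toxicity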
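Seeding density was 200 cells/uL; after overnight-length (12 h) culture, 23 nL compounds went on for 24 h at 37 °C. Readout used a luciferase detection reagent, luminescence taken after 12 min at room temperature.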
GLP-1R inv ag: GLP-1 receptor (human) inverse agonism; 410,000 tested, 1.6% active; HEK293 GLP-1R CRE-luciferase, luminescence, 24 h; GLP-1R form is constitutively active; Potency, µM (doses to about 38.3 µM), usual class: inhibitors; note: nearly all actives have a fitted effect of over 55% in size
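Readout was luciferase luminescence, measured 12 min after detection reagent at room temperature. Beforehand, GLP-1R reporter HEK293 cells had sat 12 h, then received compounds for 24 hr at 37 deg C.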
Hits are given with their value; ! = not confirmed by another sample. Shown are actives, neighbours in structure and some others; about 5.9% of the full set was active somewhere. Calls come from the whole dose curve; as a rule, active = well fitted curve in the direction sought with a large enough effect; inconclusive = small, poorly fitted or top-dose-only effect, or another doubt; inactive = no such curve, though single readings can be large; an effect the other way counts as inactive or inconclusive.

How did Cc1ccccc1-n1c(-c2csc3ccccc23)n[nH]c1=S do in these assays?
Gal4-VP16 FLuc: inconclusive; RORg inh: 1.1µM; GLP1R ag: inactive; GLP1R cytotox: inactive; GLP-1R inv ag: inactive

What do the screens show for `Cc1cc(OCn2ccc(C(=O)O)n2)ccc1Cl`?
Gal4-VP16 FLuc: 16µM; RORg inh: inconclusive; GLP1R ag: inactive; GLP1R cytotox: inactive; GLP-1R inv ag: inactive

Results for COc1ccc(-c2nc(C)c(CCNC(=O)c3cc(OC)c(OC)c(OC)c3)s2)cc1OC ?
GLP1R ag: inactive; GLP1R cytotox: inactive; GLP-1R inv ag: inactive

What do the screens show for `Cn1c2c(c(=O)n(C)c1=O)C(C(F)(F)F)(C(F)(F)F)N=C(c1ccc(Cl)cc1)N2`?
Gal4-VP16 FLuc: 3.2µM; RORg inh: 6.3µM; GLP1R ag: inactive; GLP1R cytotox: inconclusive; GLP-1R inv ag: inconclusive

Results for N#C/C(=C\c1ccc([N+](=O)[O-])o1)c1nc2ccccc2[nH]1 ?
Gal4-VP16 FLuc: 1.6µM; RORg inh: 2µM; GLP1R ag: inactive; GLP1R cytotox: inactive; GLP-1R inv ag: inactive

Results for CCc1ccc(S(=O)(=O)c2nnn3c2nc(NCCNC(C)=O)c2cc(Cl)ccc23)cc1 ?
GLP1R cytotox: inactive; GLP-1R inv ag: inactive

How did COc1cccc(/C(C)=N/NC(=O)c2ccc(N(C)C)cc2)c1 do in these assays?
Gal4-VP16 FLuc: inactive; RORg inh: inconclusive; GLP1R ag: inactive; GLP1R cytotox: inactive; GLP-1R inv ag: inactive

How did COc1ccc(CNC(=S)Nc2cc(C)ccc2C)cc1 do in these assays?
Gal4-VP16 FLuc: 7.1µM; RORg inh: 7.9µM; GLP1R ag: inactive; GLP1R cytotox: inactive; GLP-1R inv ag: inconclusive

Results for COc1ccc(NC(=S)N2CCN(S(=O)(=O)c3ccc(F)cc3)CC2)cc1 ?
Gal4-VP16 FLuc: inactive; RORg inh: inactive; GLP1R ag: inactive; GLP1R cytotox: inactive; GLP-1R inv ag: inactive

Results for COc1ccc(/C=C/C(=O)O)cc1 ?
Gal4-VP16 FLuc: inactive; RORg inh: inactive; GLP1R ag: inactive; GLP1R cytotox: inactive; GLP-1R inv ag: inactive

How did CCC(C)c1ccccc1NC(=O)c1cccnc1 (stereo not drawn) do in these assays?
Gal4-VP16 FLuc: inactive; RORg inh: 11.2µM; GLP1R ag: inactive; GLP1R cytotox: inactive; GLP-1R inv ag: inactive

Results for COc1ccccc1NC(=O)C(C)N(C)CCOc1ccccc1 (stereo not drawn) ?
Gal4-VP16 FLuc: inactive; RORg inh: inactive; GLP1R ag: inactive; GLP1R cytotox: inactive; GLP-1R inv ag: 11µM

What do the screens show for `COC(=O)c1ccc(NC(=O)CN2CCN(S(=O)(=O)c3ccc(Br)cc3)CC2)cc1`?
Gal4-VP16 FLuc: inactive; RORg inh: inactive; GLP1R ag: inactive; GLP1R cytotox: inactive; GLP-1R inv ag: 3.55µM!

What do the screens show for `O=C(NNC(=S)NC(=O)c1ccccc1[N+](=O)[O-])c1ccccc1O`?
Gal4-VP16 FLuc: inactive; RORg inh: inactive; GLP1R ag: inactive; GLP1R cytotox: inactive; GLP-1R inv ag: inconclusive

How did O=C(N/N=C/c1cc([N+](=O)[O-])ccc1O)c1ccc(COc2ccc3c(c2)CCC3)o1 do in these assays?
Gal4-VP16 FLuc: 1.41µM; RORg inh: 2.24µM; GLP1R ag: inactive; GLP1R cytotox: inconclusive; GLP-1R inv ag: inactive

How did CC1Cc2ccccc2N1C(=S)NC(=O)c1ccco1 (stereo not drawn) do in these assays?
Gal4-VP16 FLuc: 3.98µM; RORg inh: 4.47µM; GLP1R ag: inactive; GLP1R cytotox: inactive; GLP-1R inv ag: inactive

Results for COc1cccc(OC)c1C(=O)NC(=S)NNC(=O)[C@H]1C[C@@H]1c1ccccc1 ?
Gal4-VP16 FLuc: inactive; RORg inh: 4µM; GLP1R ag: inactive; GLP1R cytotox: inactive; GLP-1R inv ag: inactive

What do the screens show for `O=C1COc2cc(S(=O)(=O)CCC(=O)NC3CCCCC3)c(Cl)cc2N1`?
GLP1R ag: inactive; GLP1R cytotox: inactive; GLP-1R inv ag: inactive

What do the screens show for `CC1CCN(c2ccc(NC(=S)NC(=O)c3ccc(-c4cccc([N+](=O)[O-])c4)o3)cc2)CC1`?
Gal4-VP16 FLuc: 7.08µM; RORg inh: 1.58µM; GLP1R ag: inactive; GLP1R cytotox: inactive; GLP-1R inv ag: inactive

Results for COc1cc(CNC2CCCC2)cc(Cl)c1OCc1ccccc1F ?
Gal4-VP16 FLuc: inactive; RORg inh: inactive; GLP1R ag: inactive; GLP1R cytotox: inconclusive; GLP-1R inv ag: 3.5µM

How did CC1(C(=O)NCc2ccccc2)Cc2c(-c3ccccc3)ccnc2O1 (stereo not drawn) do in these assays?
GLP1R ag: inactive; GLP1R cytotox: inactive; GLP-1R inv ag: inconclusive
